{"source": "PubChem BioAssay AID652020", "about": "(National Center for Advancing Translational Sciences (NCATS), 2013)", "biological_target": "Glutathione reductase, mitochondrial (Homo sapiens) (UniProt P00390)", "sequence (P00390 whole entry, looked up)": "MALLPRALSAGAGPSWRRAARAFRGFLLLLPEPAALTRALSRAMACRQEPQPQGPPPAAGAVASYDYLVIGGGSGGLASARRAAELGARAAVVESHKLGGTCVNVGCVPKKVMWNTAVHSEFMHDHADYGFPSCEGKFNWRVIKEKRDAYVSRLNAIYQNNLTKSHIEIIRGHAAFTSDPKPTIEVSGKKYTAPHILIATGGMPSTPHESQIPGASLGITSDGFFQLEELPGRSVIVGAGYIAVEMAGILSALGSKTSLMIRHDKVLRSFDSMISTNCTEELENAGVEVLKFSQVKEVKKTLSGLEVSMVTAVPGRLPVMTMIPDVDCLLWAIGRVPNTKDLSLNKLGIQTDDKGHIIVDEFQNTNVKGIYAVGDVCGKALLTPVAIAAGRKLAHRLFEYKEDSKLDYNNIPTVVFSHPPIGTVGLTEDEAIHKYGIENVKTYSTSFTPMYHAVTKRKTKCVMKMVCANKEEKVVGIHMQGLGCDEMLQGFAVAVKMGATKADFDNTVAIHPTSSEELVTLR", "assay": "qHTS Assay for Inhibitors of Mammalian Selenoprotein Thioredoxin Reductase 1 (TrxR1): Counterassay in Glutathione Reductase (GR)", "text": "The selenoprotein thioredoxin reductase (TrxR; EC 1.8.1.9) is a FAD containing homodimeric pyridine nucleotide-disulfide oxidoreductase with many cellular roles. Together with NADPH and its prime substrate thioredoxin (Trx), the enzyme forms the core of the Trx system. The mammalian Trx system exerts a wide spectrum of functions including redox regulation, antioxidant defense, regulation of transcription factors as well as support of cell growth and replication. Many of these functions involve the reduction of Trx, which may subsequently reduce a number of different substrates including ribonucleotide reductase, peroxiredoxins or NFkB. Mammalian TrxR itself also has a broad substrate specificity, reducing both protein and non-protein substrates, including low molecular weight compounds such as dehydroascorbate, lipoic acid, ubiquinone, and juglone. In addition, several drugs in clinical use for anticancer treatment are indeed known to target TrxR1. This assay is counterassay using a yeast glutathione reductase (GR) assay. The desired outcome is inactivity in this assay. NIH Molecular Libraries Probe Production Network [MLPCN] NIH Chemical Genomics Center [NCGC] MLPCN Grant: MH090846 Assay Provider: Elias Arner, Karolinska Institute\nThree microliters of reagents (100 microM NADPH and 60 nM hGR or 100 microM NADPH as no-enzyme control) was dispensed into 1,536-well black clear-bottomed plates (Buffer: 0.1 M potassium phosphate, pH 7.4/10 mM EDTA, 0.01 % Tween-20). Compounds (23nl) was transferred via Kalypsys pin tool equipped with 1536-pin array. The plates were incubated for 15 min at room temperature, and 1microl aliquot of 500 microM NADPH was added, immediately followed by a 1 microl aliquot of 15 mM DTNB (3 mM final concentration) to start the reaction. The plate was transferred to a ViewLux high-throughput CCD imager (Perkin-Elmer, Wellesley, MA) where kinetic measurements (one read per 5 min for 6 reads, total time 25 min) of the TNB absorbance was acquired using a 405 excitation filter.", "note": "This is one part of the list. Records with an inconclusive call do not appear. The source made the active and inactive calls. The call rests on the fitted dose curve; in most records, active means well fitted curve in the direction sought with a large enough effect; inconclusive means small, poorly fitted or top-dose-only effect, or another doubt; inactive means no such curve, though single readings can be large or run the other way."}
{"smiles": "O=C(/C=C/c1ccco1)Nc1cccc(-c2nc3ccccc3[nH]2)c1", "values": [{"measurement": "outcome", "value": "inactive"}]}
{"smiles": "Cc1ccccc1-c1nc(CS(=O)(=O)CC(=O)N2CCc3ccccc3C2)c(C)o1", "values": [{"measurement": "outcome", "value": "inactive"}]}
{"smiles": "CC1CCN(C(=O)c2ccc(S(=O)(=O)Cc3cc(F)ccc3F)c([N+](=O)[O-])c2)CC1", "values": [{"measurement": "outcome", "value": "inactive"}]}
